# Measured values taken from PubChem BioAssay (EPA / NIEHS).
# Records with an inconclusive call do not appear. Calls of active or inactive are those of the source. Rule for the calls: active = hit-call score of the fitted dose curve at least 0.9, where 1 is the maximum; inconclusive = response in the unintended direction; inactive = score below 0.9.
# Key:
# [1] = molecular target: Peroxisome proliferator-activated receptor gamma (Homo sapiens) (UniProt P37231); assay: ATG_hPPARg_XSP1: Attagene TRANS-FACTORIAL Multi-Species (XSP1) HepG2 Assay for human Peroxisome Proliferator-activated Receptor gamma (PPARg) (AID 2283800)
# Chain of Peroxisome proliferator-activated receptor gamma (Homo sapiens) (P37231 whole entry, looked up, the tested form may be a part): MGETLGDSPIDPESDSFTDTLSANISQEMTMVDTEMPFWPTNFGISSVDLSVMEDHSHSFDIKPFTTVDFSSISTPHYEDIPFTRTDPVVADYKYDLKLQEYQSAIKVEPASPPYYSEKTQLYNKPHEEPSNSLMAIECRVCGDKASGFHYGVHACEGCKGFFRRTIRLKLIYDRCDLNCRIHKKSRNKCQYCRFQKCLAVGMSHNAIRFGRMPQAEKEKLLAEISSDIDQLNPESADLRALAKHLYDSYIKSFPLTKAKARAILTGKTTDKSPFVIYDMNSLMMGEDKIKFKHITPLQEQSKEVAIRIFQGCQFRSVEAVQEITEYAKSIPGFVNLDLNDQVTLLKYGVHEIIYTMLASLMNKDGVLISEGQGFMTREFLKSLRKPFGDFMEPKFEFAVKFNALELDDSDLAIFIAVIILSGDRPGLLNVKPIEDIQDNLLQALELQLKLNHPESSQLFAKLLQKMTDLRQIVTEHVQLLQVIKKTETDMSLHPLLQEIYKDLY
# How it was run: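 HepG2 cells transiently transfected with GAL4-UAS reporter units carrying chimeric NR-Gal4 proteins; 3 nM 6-alpha-fluorotestosterone present. After 24 h dosing, reporter mRNA quantified by RT-PCR and capillary electrophoresis; gain of signal relative to DMSO.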
# [2] = test system: zebrafish Peroxisome Proliferator-activated Receptor gamma (PPARg), gene 557037; assay: ATG_zfPPARg_XSP1: Attagene TRANS-FACTORIAL Multi-Species (XSP1) HepG2 Assay for zebrafish Peroxisome Proliferator-activated Receptor gamma (PPARg) (AID 2283801)
# How it was run: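 HepG2 cells transiently transfected with GAL4-UAS reporter units including a zebrafish PPARg–GAL4 chimera, dosed 24 h with 3 nM 6-alpha-fluorotestosterone present. Reporter mRNA quantified by RT-PCR, FAM labelling, HpaI digestion and capillary electrophoresis; induction versus DMSO.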
# [3] = molecular target: mouse Peroxisome Proliferator-activated Receptor gamma (PPARg), Pparg (gene 19016) (UniProt P37238); assay: ATG_mPPARg_XSP1: Attagene TRANS-FACTORIAL Multi-Species (XSP1) HepG2 Assay for mouse Peroxisome Proliferator-activated Receptor gamma (PPARg) (AID 2283802)
# Chain of mouse Peroxisome Proliferator-activated Receptor gamma (PPARg), Pparg (gene 19016) (P37238 whole entry, looked up, the tested form may be a part): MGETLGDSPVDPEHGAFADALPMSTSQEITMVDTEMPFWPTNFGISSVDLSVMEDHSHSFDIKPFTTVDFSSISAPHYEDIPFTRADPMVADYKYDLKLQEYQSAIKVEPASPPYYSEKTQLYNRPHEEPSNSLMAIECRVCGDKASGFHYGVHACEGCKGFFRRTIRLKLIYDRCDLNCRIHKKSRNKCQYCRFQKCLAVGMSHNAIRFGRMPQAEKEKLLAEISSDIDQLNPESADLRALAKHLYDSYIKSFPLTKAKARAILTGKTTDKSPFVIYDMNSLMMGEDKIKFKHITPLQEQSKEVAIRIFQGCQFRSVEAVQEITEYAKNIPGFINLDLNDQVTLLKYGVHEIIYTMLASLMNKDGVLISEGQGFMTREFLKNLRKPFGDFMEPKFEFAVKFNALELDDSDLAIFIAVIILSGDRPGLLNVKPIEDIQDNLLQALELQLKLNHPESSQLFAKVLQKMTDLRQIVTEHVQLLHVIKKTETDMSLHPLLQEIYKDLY
# How it was run: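 HepG2 cells transiently transfected with GAL4-UAS reporter units driven by mouse PPARg–GAL4 chimera; 3 nM 6-alpha-fluorotestosterone present. After 24 h dosing, reporter mRNA quantified by RT-PCR, fluorescent labelling and capillary electrophoresis; gain of signal versus DMSO.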
# [4] = molecular target: Nuclear receptor subfamily 1 group I member 2 (Mus musculus) (UniProt O54915); assay: ATG_mPXR_XSP1: Attagene TRANS-FACTORIAL Multi-Species (XSP1) HepG2 Assay for mouse Pregnane X Receptor (PXR) (AID 2283803)
# Chain of Nuclear receptor subfamily 1 group I member 2 (Mus musculus) (O54915 whole entry, looked up, the tested form may be a part): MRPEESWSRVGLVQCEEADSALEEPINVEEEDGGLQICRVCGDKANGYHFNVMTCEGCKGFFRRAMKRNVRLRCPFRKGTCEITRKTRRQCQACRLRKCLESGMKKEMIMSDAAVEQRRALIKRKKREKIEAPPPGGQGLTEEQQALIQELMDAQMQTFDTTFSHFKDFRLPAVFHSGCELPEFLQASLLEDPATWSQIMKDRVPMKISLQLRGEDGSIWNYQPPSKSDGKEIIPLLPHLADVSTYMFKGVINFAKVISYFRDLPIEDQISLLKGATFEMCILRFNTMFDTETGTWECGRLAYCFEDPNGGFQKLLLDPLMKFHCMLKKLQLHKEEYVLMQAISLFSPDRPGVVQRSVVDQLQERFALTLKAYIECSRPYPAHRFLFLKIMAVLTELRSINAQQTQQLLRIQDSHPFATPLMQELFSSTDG
# How it was run: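 Transiently transfected HepG2 cells expressing a receptor-Gal4 chimera drive a GAL4-UAS reporter; 3 nM 6-alpha-fluorotestosterone included. Reporter mRNA read 24 h post-dose by RT-PCR and capillary electrophoresis; gain of signal relative to DMSO.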
# [5] = molecular target: frog Thyroid hormone Receptor alpha (TRa), thra-a (gene 397942) (UniProt P15204); assay: ATG_frTRa_XSP1: Attagene TRANS-FACTORIAL Multi-Species (XSP1) HepG2 Assay for frog Thyroid hormone Receptor alpha (TRa) (AID 2283804)
# How it was run: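 HepG2 cells transiently transfected with frog TRa-GAL4 chimeric reporter units, dosed 24 hr with 3 nM 6-alpha-fluorotestosterone present; reporter mRNA quantified by RT-PCR, fluorescent labelling and capillary electrophoresis, gain of signal versus DMSO.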
# [6] = molecular target: human Thyroid hormone Receptor alpha (TRa), THRA (gene 7067) (UniProt P10827); assay: ATG_hTRa_XSP1: Attagene TRANS-FACTORIAL Multi-Species (XSP1) HepG2 Assay for human Thyroid hormone Receptor alpha (TRa) (AID 2283805)
# Chain of human Thyroid hormone Receptor alpha (TRa), THRA (gene 7067) (P10827 whole entry, looked up, the tested form may be a part): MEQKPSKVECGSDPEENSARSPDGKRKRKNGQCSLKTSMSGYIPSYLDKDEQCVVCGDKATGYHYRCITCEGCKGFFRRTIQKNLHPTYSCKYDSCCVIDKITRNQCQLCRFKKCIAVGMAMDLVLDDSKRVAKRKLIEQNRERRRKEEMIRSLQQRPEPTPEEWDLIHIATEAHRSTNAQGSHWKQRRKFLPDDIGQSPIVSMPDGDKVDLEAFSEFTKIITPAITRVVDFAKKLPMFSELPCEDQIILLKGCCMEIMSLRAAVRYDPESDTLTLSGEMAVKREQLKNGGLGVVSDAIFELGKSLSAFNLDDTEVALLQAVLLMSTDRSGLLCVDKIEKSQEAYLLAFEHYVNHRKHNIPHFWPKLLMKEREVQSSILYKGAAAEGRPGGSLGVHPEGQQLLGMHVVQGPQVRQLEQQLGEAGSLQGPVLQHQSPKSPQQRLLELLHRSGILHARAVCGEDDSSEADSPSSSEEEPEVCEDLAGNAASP
# How it was run: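 HepG2 cells transiently transfected with GAL4-UAS reporter units expressing chimeric NR-Gal4 proteins, dosed 24 hours with 3 nM 6-alpha-fluorotestosterone present. Reporter mRNA measured by RT-PCR and capillary electrophoresis; gain of signal fitted versus DMSO.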
# [7] = test system: turtle Thyroid Hormone Receptor, alpha (TRa), gene 101949057; assay: ATG_trTRa_XSP1: Attagene TRANS-FACTORIAL Multi-Species (XSP1) HepG2 Assay for turtle Thyroid Hormone Receptor, alpha (TRa) (AID 2283806)
# How it was run: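 HepG2 cells transiently transfected with GAL4-UAS reporter units and chimeric receptor-Gal4 constructs, with 3 nM 6-alpha-fluorotestosterone present. Reporter mRNA was quantified 24 h after dosing by RT-PCR, 6-FAM labelling and capillary electrophoresis; gain of signal versus DMSO.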
# [8] = molecular target: zebrafish Thyroid Hormone Receptor alpha (TRa), thraa (gene 30670) (UniProt Q98867); assay: ATG_zfTRa_XSP1: Attagene TRANS-FACTORIAL Multi-Species (XSP1) HepG2 Assay for zebrafish Thyroid Hormone Receptor alpha (TRa) (AID 2283807)
# Chain of zebrafish Thyroid Hormone Receptor alpha (TRa), thraa (gene 30670) (Q98867 whole entry, looked up, the tested form may be a part): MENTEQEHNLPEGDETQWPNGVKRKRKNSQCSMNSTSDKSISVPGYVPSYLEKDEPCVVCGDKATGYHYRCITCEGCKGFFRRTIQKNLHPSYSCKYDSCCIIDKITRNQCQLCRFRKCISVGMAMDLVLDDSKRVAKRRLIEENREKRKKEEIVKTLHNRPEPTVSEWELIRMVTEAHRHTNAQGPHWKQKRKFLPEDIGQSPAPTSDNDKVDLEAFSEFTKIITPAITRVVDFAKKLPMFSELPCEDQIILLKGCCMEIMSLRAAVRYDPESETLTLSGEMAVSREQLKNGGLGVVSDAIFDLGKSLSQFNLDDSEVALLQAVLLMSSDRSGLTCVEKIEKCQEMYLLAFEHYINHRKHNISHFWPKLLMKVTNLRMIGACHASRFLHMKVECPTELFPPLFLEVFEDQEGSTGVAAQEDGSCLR
# How it was run: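 HepG2 cells transiently transfected with GAL4-UAS reporter units including a zebrafish TRa–Gal4 chimera, dosed 24 h with 3 nM 6-alpha-fluorotestosterone present. Reporter mRNA quantified by RT-PCR and capillary electrophoresis; gain versus DMSO.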
# [9] = molecular target: human Thyroid hormone Receptor beta (TRb), THRB (gene 7068) (UniProt P10828); assay: ATG_hTRb_XSP1: Attagene TRANS-FACTORIAL Multi-Species (XSP1) HepG2 Assay for human Thyroid hormone Receptor beta (TRb) (AID 2283808)
# Chain of human Thyroid hormone Receptor beta (TRb), THRB (gene 7068) (P10828 whole entry, looked up, the tested form may be a part): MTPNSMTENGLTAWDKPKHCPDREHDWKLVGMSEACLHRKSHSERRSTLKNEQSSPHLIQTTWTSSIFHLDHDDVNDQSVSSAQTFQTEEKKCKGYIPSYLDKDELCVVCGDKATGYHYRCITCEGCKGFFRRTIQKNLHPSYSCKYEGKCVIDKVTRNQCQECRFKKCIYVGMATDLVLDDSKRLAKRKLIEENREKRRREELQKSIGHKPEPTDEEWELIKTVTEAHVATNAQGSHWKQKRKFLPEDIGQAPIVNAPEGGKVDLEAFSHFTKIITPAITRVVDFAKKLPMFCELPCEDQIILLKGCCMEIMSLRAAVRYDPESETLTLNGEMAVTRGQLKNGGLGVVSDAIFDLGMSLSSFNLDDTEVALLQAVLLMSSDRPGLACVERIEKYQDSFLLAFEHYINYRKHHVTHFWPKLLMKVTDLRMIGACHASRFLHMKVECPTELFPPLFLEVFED
# How it was run: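 HepG2 cells transiently transfected with reporter units driving GAL4-UAS reporters for chimeric NR-Gal4 proteins; 24 h chemical exposure with 3 nM 6-alpha-fluorotestosterone present. Reporter mRNA quantified by RT-PCR and capillary electrophoresis, gain of signal versus DMSO.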
# [10] = molecular target: zebrafish Thyroid Hormone Receptor beta (TRb), thrb (gene 30607) (UniProt Q9PVE4); assay: ATG_zfTRb_XSP1: Attagene TRANS-FACTORIAL Multi-Species (XSP1) HepG2 Assay for zebrafish Thyroid Hormone Receptor beta (TRb) (AID 2283809)
# Chain of zebrafish Thyroid Hormone Receptor beta (TRb), thrb (gene 30607) (Q9PVE4 whole entry, looked up, the tested form may be a part): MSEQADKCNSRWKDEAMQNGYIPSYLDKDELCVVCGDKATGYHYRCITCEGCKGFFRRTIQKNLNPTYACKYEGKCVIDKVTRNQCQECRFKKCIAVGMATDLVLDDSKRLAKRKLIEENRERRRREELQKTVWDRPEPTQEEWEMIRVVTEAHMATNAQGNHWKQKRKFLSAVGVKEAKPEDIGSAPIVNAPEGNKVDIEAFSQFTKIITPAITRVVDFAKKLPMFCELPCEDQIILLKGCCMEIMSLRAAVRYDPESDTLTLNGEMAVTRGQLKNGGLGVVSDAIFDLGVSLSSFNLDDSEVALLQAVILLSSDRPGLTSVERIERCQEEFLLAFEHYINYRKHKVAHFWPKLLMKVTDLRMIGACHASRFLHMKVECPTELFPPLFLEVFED
# How it was run: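 HepG2 cells transiently transfected with multiplexed GAL4-UAS reporter units expressing chimeric zebrafish TRb–Gal4. Dosed 24 h with 3 nM 6-alpha-fluorotestosterone present; reporter mRNA measured by RT-PCR, HpaI digestion and capillary electrophoresis; gain of signal versus DMSO.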
# [11] = ATG_XTT_Cytotoxicity_XSP1: Cytotoxicity Assessment in the Attagene TRANS-FACTORIAL Multi-Species (XSP1) HepG2 Assay (AID 2283810)
# How it was run: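 XTT viability readout taken at 24 hours post-dosing in HepG2 liver cells co-treated with 3 nM 6-alpha-fluorotestosterone. Signal loss relative to DMSO controls reflects cytotoxicity.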
# [12] = test system: turtle Estrogen Receptor (ERa), gene 101933533; assay: ATG_trERa_XSP2: Attagene TRANS-FACTORIAL Multi-Species (XSP2) HepG2 Assay for turtle Estrogen Receptor (ERa) (AID 2283812);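 note: human HepG2 liver cells transiently expressing turtle ERa-Gal4 chimeric receptor; actives raise reporter signal above DMSO so AC50 reflects agonist activity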
# How it was run: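 HepG2 cells transiently transfected with GAL4-UAS reporter units expressing turtle ERa-Gal4 chimera. Reporter mRNA measured after 24 h dosing by RT-PCR, fluorescent labelling and capillary electrophoresis; gain of signal fitted versus DMSO.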
# [13] = molecular target: GAL4 Transcription Factor (Internal Marker), GAL4 (gene 855828) (UniProt P04386); assay: ATG_GAL4_XSP2: Attagene TRANS-FACTORIAL Multi-Species (XSP2) HepG2 Assay for GAL4 Transcription Factor (Internal Marker) (AID 2283814);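 note: GAL4 reporter mRNA background control in MRTU transfected cells not a receptor target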
# Chain of GAL4 Transcription Factor (Internal Marker), GAL4 (gene 855828) (P04386 whole entry, looked up, the tested form may be a part): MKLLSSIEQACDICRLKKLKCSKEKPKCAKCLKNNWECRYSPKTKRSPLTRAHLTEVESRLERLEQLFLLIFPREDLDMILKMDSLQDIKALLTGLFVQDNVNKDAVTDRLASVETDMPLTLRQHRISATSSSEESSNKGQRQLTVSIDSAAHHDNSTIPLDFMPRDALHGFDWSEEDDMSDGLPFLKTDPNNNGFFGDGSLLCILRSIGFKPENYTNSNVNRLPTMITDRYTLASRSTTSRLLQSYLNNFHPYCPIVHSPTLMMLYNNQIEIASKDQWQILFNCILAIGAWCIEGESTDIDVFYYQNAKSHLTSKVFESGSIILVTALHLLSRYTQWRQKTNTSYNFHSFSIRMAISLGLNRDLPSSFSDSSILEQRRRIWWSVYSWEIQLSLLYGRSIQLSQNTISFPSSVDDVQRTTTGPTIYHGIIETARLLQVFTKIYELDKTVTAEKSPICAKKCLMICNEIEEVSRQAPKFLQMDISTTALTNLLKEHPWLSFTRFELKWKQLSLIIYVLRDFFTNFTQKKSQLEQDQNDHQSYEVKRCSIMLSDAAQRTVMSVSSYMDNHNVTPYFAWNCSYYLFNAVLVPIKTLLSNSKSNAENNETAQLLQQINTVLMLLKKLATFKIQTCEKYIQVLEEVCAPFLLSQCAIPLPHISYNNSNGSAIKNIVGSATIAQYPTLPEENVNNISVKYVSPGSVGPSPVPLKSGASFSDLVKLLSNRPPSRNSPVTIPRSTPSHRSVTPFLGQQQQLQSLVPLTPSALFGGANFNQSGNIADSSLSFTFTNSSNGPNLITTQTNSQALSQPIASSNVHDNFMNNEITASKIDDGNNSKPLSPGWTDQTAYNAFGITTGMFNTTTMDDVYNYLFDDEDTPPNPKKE
# How it was run: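 HepG2 cells transiently transfected with GAL4-UAS reporter units, stimulated with 3 nM 6-alpha-fluorotestosterone plus 1.5 nM norgestrel, dosed 24 h. Reporter mRNA by RT-PCR/capillary electrophoresis; gain-of-signal fit versus DMSO, background control.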
# [14] = test system: turtle Androgen Receptor (AR), gene 101947425; assay: ATG_trAR_XSP2: Attagene TRANS-FACTORIAL Multi-Species (XSP2) HepG2 Assay for turtle Androgen Receptor (AR) (AID 2283815)
# How it was run: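 HepG2 cells transiently transfected with GAL4-UAS reporter units for chimeric NR-Gal4 receptors; 24 h dosing in presence of 3 nM 6-alpha-fluorotestosterone and 1.5 nM norgestrel. Reporter mRNA by RT-PCR and capillary electrophoresis, gain of signal versus DMSO.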
# [15] = molecular target: chicken Estrogen Receptor (ERa), ESR1 (gene 396099) (UniProt P06212); assay: ATG_chERa_XSP2: Attagene TRANS-FACTORIAL Multi-Species (XSP2) HepG2 Assay for chicken Estrogen Receptor (ERa) (AID 2283817);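 note: actives raise reporter signal above DMSO so AC50 reflects ER activation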
# Chain of chicken Estrogen Receptor (ERa), ESR1 (gene 396099) (P06212 whole entry, looked up, the tested form may be a part): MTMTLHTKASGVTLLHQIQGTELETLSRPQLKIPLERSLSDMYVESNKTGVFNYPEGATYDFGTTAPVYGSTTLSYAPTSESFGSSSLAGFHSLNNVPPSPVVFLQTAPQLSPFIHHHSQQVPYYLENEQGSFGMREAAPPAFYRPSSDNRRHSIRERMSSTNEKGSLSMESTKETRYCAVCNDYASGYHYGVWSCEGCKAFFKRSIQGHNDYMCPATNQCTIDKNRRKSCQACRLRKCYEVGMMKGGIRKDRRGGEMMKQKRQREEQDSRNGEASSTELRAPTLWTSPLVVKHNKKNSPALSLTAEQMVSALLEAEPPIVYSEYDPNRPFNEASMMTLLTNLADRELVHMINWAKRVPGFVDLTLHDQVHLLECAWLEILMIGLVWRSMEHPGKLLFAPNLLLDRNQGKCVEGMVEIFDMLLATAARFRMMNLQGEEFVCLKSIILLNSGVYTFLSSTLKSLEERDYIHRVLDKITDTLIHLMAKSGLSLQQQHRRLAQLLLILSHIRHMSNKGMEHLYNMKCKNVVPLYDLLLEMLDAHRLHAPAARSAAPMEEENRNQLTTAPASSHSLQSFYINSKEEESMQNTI
# How it was run: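 HepG2 cells transiently transfected with multiplexed GAL4-UAS reporter units expressing chimeric chicken ERa-Gal4; 24 h compound exposure. Reporter mRNA measured by RT-PCR with 6-FAM labelling, HpaI digestion and capillary electrophoresis; gain-of-signal fitted versus DMSO.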
# [16] = ATG_M_32_XSP1: Attagene TRANS-FACTORIAL Multi-Species (XSP1) HepG2 Assay for M32 Transcription Factor (Internal Marker) (AID 2283799)
# How it was run: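 HepG2 cells transiently transfected with multi-species TRANS reporter units, dosed 24 h with 3 nM 6-alpha-fluorotestosterone present. Internal-marker reporter mRNA quantified by RT-PCR and capillary electrophoresis; positive-direction fit versus DMSO.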
# [17] = ATG_M_06_XSP2: Attagene TRANS-FACTORIAL Multi-Species (XSP2) HepG2 Assay for M06 Transcription Factor (Internal Marker) (AID 2283811);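 note: hits are increases in signal above the DMSO baseline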
# How it was run: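 HepG2 cells transiently transfected with GAL4-UAS multi-reporter constructs, dosed 24 h with 3 nM 6-alpha-fluorotestosterone plus 1.5 nM norgestrel present to stimulate androgen receptor. Reporter mRNA quantified by RT-PCR, 6-FAM labelling, HpaI digestion and capillary electrophoresis; gain-of-signal fitted versus DMSO baseline.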
smiles,measurement,setting,value
CC1(C)C(C=C(Cl)Cl)C1C(=O)OC(C#N)c1ccc(F)c(Oc2ccccc2)c1 (stereo unspecified),AC50,[1],11.1 µM (active)
same,outcome,[2],inactive
same,AC50,[3],9.66 µM (active)
same,AC50,[4],0.436 µM (active)
same,outcome,[5],inactive
same,outcome,[6],inactive
same,outcome,[7],inactive
same,outcome,[8],inactive
same,outcome,[9],inactive
same,outcome,[10],inactive
same,outcome,[11],inactive
same,outcome,[12],inactive
same,outcome,[13],inactive
same,outcome,[14],inactive
same,outcome,[15],inactive
Oc1cc(Cl)ccc1Oc1ccc(Cl)cc1Cl,outcome,[16],inactive
same,AC50,[1],9.39 µM (active)
same,outcome,[2],inactive
same,AC50,[3],11.1 µM (active)
same,AC50,[4],14.4 µM (active)
same,outcome,[5],inactive
same,AC50,[6],7.06 µM (active)
same,AC50,[7],11.1 µM (active)
same,AC50,[8],14 µM (active)
same,outcome,[9],inactive
same,outcome,[10],inactive
same,AC50,[11],100 µM (active)
same,outcome,[17],inactive
same,outcome,[12],inactive
same,AC50,[13],15.8 µM (active)
same,AC50,[15],7.48 µM (active)
